From PubChem BioAssay (Tox21)
Values without a mark were called inactive. Results filed as inconclusive are left out. The source made the active and inactive calls. The call rests on the fitted dose curve.

Test system: not listed separately
Test: Nuclear factor erythroid 2-related factor 2/antioxidant responsive element (Nrf2/ARE) small molecule agonists: luciferase reporter gene qHTS assay in human keratinocytes (AID 1919969)
Conditions: KeratinoSens HaCaT ARE-luciferase, luminescence, 24 h; series mostly up to 92.4 µM; activity, positive = activation: at the top concentration
Further: nearly all actives have a fitted effect of over 35% in size.
On the % scale 0 is the no-effect control and ±100 the full control effect.

With `NC(=S)Nc1cccc2ccccc12` the activity, positive = activation was -4.89% [at 8.39 µM].

Compared with `NCCOCCN`, `CCCOCCOCCOCCO` is lower in “activity, positive = activation” value: 4.32% for the first, -1.43% for the second.

Going from `C=C(C)[C@H]1CC=C(C)CC1` to `CC1=CC[C@@H](C(C)(C)O)CC1`, the “activity, positive = activation” value rises from -14% to -7.22%.

Compared with `CCCCCCCCCCCCCCC(=O)O`, `CCC(=O)OC/C=C(\C)CCC=C(C)C` is higher in “activity, positive = activation” value: -16.3% for the first, 0.186% for the second.

First: CC(COC(=O)c1ccccc1)OC(=O)c1ccccc1 (centres undefined)
Second: O=C(O)CONC(=O)c1ccccc1
The “activity, positive = activation” value of the first is higher: 3.02% for the first, -3.17% for the second.

First: F[Si-2](F)(F)(F)(F)F
Second: OCC1CC2CC1C1CCC(CO)C21 (centres undefined)
The “activity, positive = activation” value of the first is higher: 10% for the first, -1.98% for the second.

Compared with `NNS(=O)(=O)c1ccc(Oc2ccc(S(=O)(=O)NN)cc2)cc1`, `O=C1CCC(=O)N1` is lower in “activity, positive = activation” value: 3.82% for the first, 0.287% for the second.

Going from `CC(O)CNCC(C)O` (centres undefined) to `CNCCO`, the “activity, positive = activation” value rises from -0.99% to 4.49%.

With `N#CCN(CC#N)CCN(CC#N)CC#N` the “activity, positive = activation” value was -11.5%.

First: O=C1OC(CN2CCOCC2)CN1/N=C/c1ccc([N+](=O)[O-])o1 (centres undefined)
Second: OCc1ccccc1O
The “activity, positive = activation” value of the first is higher: 3.1% [at 42.5 µM] for the first, 2.04% [at 42.5 µM] for the second.

Compared with `N[C@H]1C(O)O[C@H](CO)[C@@H](O)[C@@H]1O` (some centres undefined), `CCOC(=O)c1cccc(N)c1` is higher in “activity, positive = activation” value: 1.54% [at 42.5 µM] for the first, 11.7% [at 42.5 µM] for the second.

Biological target: Gonadotropin-releasing hormone receptor (Homo sapiens) (UniProt P30968)
Test: Human gonadotropin-releasing hormone receptor (GnRHR) small molecule agonists, calcium flux assay in GnRHR-HEK293 cells (AID 1920063)
Conditions: calcium flux fluorescence, agonist mode; series mostly up to 57.6 µM; activity change: at the top concentration
Method in brief: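 Calcium flux, agonist mode, human GnRHR stably integrated in HEK293; dye 1 h at 37 C before compound; Ex/Em=480/540 kinetic read, 3 min; 15 concentrations, triplicate.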

Sequence of Gonadotropin-releasing hormone receptor (Homo sapiens) (P30968 whole entry, looked up): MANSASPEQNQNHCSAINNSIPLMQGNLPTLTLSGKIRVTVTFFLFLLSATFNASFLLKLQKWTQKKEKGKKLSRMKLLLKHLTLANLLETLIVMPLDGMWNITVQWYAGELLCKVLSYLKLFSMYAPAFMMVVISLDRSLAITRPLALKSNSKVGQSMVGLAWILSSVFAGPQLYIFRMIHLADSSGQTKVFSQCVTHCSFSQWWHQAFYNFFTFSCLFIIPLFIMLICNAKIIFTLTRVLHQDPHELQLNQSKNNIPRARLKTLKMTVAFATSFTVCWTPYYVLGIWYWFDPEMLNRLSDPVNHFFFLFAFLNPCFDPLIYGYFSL

First: O=Cc1cccc([N+](=O)[O-])c1
Second: NNC(=O)c1cccc(C(=O)NN)c1
The “activity change” value of the first is higher: 2.07% for the first, -2.22% for the second.

First: CC(COCCO)OCCO (centres undefined)
Second: CCCOCCOCCOCCO
The “activity change” value of the first is higher: -0.171% for the first, -0.372% for the second.

First: NC(=O)CCCCC(N)=O
Second: C=CCCCCCCCCC(=O)OCCCC
The “activity change” value of the first is higher: 0.783% for the first, -0.147% for the second.

Going from `NCC1CCCC(CN)C1` (centres undefined) to `OCC1CC2CC1C1CCC(CO)C21` (centres undefined), the “activity change” value rises from -0.231% to 2.4%.

Compared with `CC(=O)CC(=O)Nc1ccc2[nH]c(=O)[nH]c2c1`, `O=C(O)CONC(=O)c1ccccc1` is lower in “activity change” value: 1.89% for the first, -0.164% for the second.

Going from `Oc1ccc(O)c2c(O)cccc12` to `O=C(C(=O)c1ccco1)c1ccco1`, the “activity change” value falls from 0.666% to 0.377%.

Going from `CCCOC(C)=O` to `CC(=O)NCCO`, the “activity change” value rises from -0.371% to -0.0551%.

Compared with `CCCCCCCCCCCC[N+](C)(C)CCCS(=O)(=O)[O-]`, `CCCCCCCCCCCCCCC(=O)O` is lower in “activity change” value: 1.17% for the first, -0.0631% for the second.

Compared with `CC(C)=C1CC[C@@H](C)CC1=O`, `C=C(C)[C@H]1CC=C(C)CC1` is higher in “activity change” value: 0.09% for the first, 3.24% for the second.

First: COc1ccc(Cl)cc1C
Second: CC(COC(=O)c1ccccc1)OC(=O)c1ccccc1 (centres undefined)
The “activity change” value of the first is higher: 1.03% for the first, -1.74% for the second.

Compared with `NCCOCCN`, `CCC(=O)OC/C=C(\C)CCC=C(C)C` is lower in “activity change” value: -0.058% for the first, -0.0852% for the second.

Going from `CC1=CC[C@@H](C(C)(C)O)CC1` to `O=C1CCC(=O)N1`, the “activity change” value falls from 1.29% to 0.52%.

First: F[Si-2](F)(F)(F)(F)F
Second: NNS(=O)(=O)c1ccc(Oc2ccc(S(=O)(=O)NN)cc2)cc1
The “activity change” value of the first is lower: -0.597% for the first, 1.71% for the second.

Going from `CNCCO` to `N#CCN(CC#N)CCN(CC#N)CC#N`, the “activity change” value rises from -0.393% to -0.144%.

With `NC(=O)N[C@@H](CCC(=O)O)C(=O)O` the “activity change” value was -0.16% [at 26.4 µM, stronger effect = higher value].
For `COc1ccc2cc(C=O)ccc2c1`, the “activity change” value was -1.57% [at 26.4 µM, stronger effect = higher value].
For `CC(O)CCCCn1c(=O)c2c(ncn2C)n(C)c1=O` (centres undefined), the “activity change” value was -0.157% [at 26.4 µM, stronger effect = higher value].
For `Nc1ncnc2c1ncn2Cc1c(F)cccc1Cl`, the “activity change” value was -1.91% [at 26.4 µM, stronger effect = higher value].
With `NC(=S)Nc1cccc2ccccc12` the activity change was 0.074% [at 5.22 µM, stronger effect = higher value].
With `O=C1OC(CN2CCOCC2)CN1/N=C/c1ccc([N+](=O)[O-])o1` (centres undefined) the “activity change” value was -1.64% [at 26.4 µM, stronger effect = higher value].
For `N[C@H]1C(O)O[C@H](CO)[C@@H](O)[C@@H]1O` (some centres undefined), the “activity change” value was -1.56% [at 26.4 µM, stronger effect = higher value].
With `OCc1ccccc1O` the “activity change” value was -0.86% [at 26.4 µM, stronger effect = higher value].
For `CCOC(=O)c1cccc(N)c1`, the “activity change” value was -1.26% [at 26.4 µM, stronger effect = higher value].

With `O=C(O)c1ccc([N+](=O)[O-])cc1` the Potency was “inactive”.
In the case of `CC(O)CNCC(C)O` (centres undefined), the Potency is reported as “inactive”.
